Results from PubChem BioAssay (EPA / NIEHS).
Inconclusive results are not listed. Calls of active or inactive are those of the source. How the source made its calls, unless noted: active means hit-call score of the fitted dose curve at least 0.9, where 1 is the maximum; inconclusive means response in the unintended direction; inactive means score below 0.9.

Read-out: HMG-CoA synthase (HMGCS2), HMGCS2 (gene 3158)
Test: CLD_HMGCS2_48hr: CellzDirect (CLD) Gene Expression Assay for HMG-CoA synthase (HMGCS2) at 48 hours (AID 2283711)
Method in brief: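 mRNA induction read by qNPA chemiluminescence, 48 h after dosing. Cultured primary human liver cells (two donor preparations) received fresh compound daily over two days against 0.2% DMSO vehicle; morphology-based cytotoxicity noted alongside.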

Structure (SMILES) | AC50 | outcome
O=P(O)(O)CCCl | 0.000456 µM (active) | 
CNC(=O)N(C)c1nnc(C(C)(C)C)s1 |  | inactive
CCOC(=O)C(C)OC(=O)c1cc(Oc2ccc(C(F)(F)F)cc2Cl)ccc1[N+](=O)[O-] (configuration not stated) | 0.241 µM (active) | 
CCOc1nc(F)cc2nc(S(=O)(=O)Nc3c(Cl)cccc3Cl)nn12 |  | inactive
CS(=O)(=O)c1cc(C(F)(F)F)ccc1C(=O)c1cnoc1C1CC1 |  | inactive
Cc1cc(C)nc(Nc2ccccc2)n1 |  | inactive
COC(=O)NS(=O)(=O)c1ccc(N)cc1 |  | inactive
CC(C)N1C(=O)c2ccccc2NS1(=O)=O |  | inactive
COc1ccc(-c2ccccc2)cc1NNC(=O)OC(C)C |  | inactive
CCCC(=NOCC)C1=C(O)CC(CC(C)SCC)CC1=O (configuration not stated) |  | inactive

System: not listed separately
Test: STM_H9_CystineISnorm_perc: Stemina devTOX quickPredict H9 human embryonic stem cell (hESC)-based Assay for Cystine (CYSS) Metabolite Biomarker, Normalized (AID 2283713; active means hit-call score of the fitted dose curve at least 0.9, where 1 is the maximum; inactive means score below 0.9)
Method in brief: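 Normalized cystine level in conditioned medium from the final 24h of a 72h treatment of pluripotent H9 cells (daily media and compound renewal). Quantified by UPLC-HRMS with C13-labeled internal standard; scaled to median of 0.1% DMSO vehicle wells.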

Structure (SMILES) | AC50 | outcome
CC(C)Nc1nc(Cl)nc(NC(C)C)n1 | 5.93 µM (active) | 
Cn1c(-c2ccccc2)cc(-c2ccccc2)[n+]1C | 10.9 µM (active) | 
CC1(C)C(C=C(Cl)Cl)C1C(=O)OC(C#N)c1cccc(Oc2ccccc2)c1 (configuration not stated) |  | inactive
O=C(Nc1ccccc1-c1ccc(Cl)cc1)c1cccnc1Cl |  | inactive
CCC(C)n1c(=O)[nH]c(C)c(Br)c1=O (configuration not stated) |  | inactive
CC(C)(C)C(=O)C(Oc1ccc(Cl)cc1)n1cncn1 (configuration not stated) | 34.3 µM (active) | 
CCOc1nc(F)cc2nc(S(=O)(=O)Nc3c(Cl)cccc3Cl)nn12 | 0.0249 µM (active) | 
CS(=O)(=O)c1cc(C(F)(F)F)ccc1C(=O)c1cnoc1C1CC1 |  | inactive
CC(C)C1(C)N=C(c2ncccc2C(=O)O)NC1=O (configuration not stated) |  | inactive
Cc1cc(C)nc(Nc2ccccc2)n1 | 7.74 µM (active) | 
CC1(C)CON(Cc2ccccc2Cl)C1=O | 72.5 µM (active) | 
CCN(CC)C(=O)C(C)Oc1cccc2ccccc12 (configuration not stated) | 5.52 µM (active) | 
COc1ccc(-c2ccccc2)cc1NNC(=O)OC(C)C | 30.5 µM (active) | 
N#Cc1c[nH]cc1-c1cccc2c1OC(F)(F)O2 | 29.4 µM (active) | 
CCOP(=S)(OCC)Oc1nc(Cl)n(C(C)C)n1 | 50.5 µM (active) | 
CCNC(=O)NC(=O)C(C#N)=NOC |  | inactive

System: not listed separately
Test: STM_H9_OrnCyssISnorm_ratio: Stemina devTOX quickPredict H9 human embryonic stem cell (hESC)-based Assay for Ornithine (ORN):Cystine (CYSS) Ratio (AID 2283714)
Method in brief: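 UPLC-HRMS of spent media: ORN/CYSS ratio of internal-standard-normalized percentages, DMSO (0.1%) baseline. Pluripotent H9 hESCs, 72h exposure, daily re-dosing with fresh media; last 24h media collected.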

Structure (SMILES) | AC50 | outcome
CC(C)Nc1nc(Cl)nc(NC(C)C)n1 | 5.16 µM (active) | 
Cn1c(-c2ccccc2)cc(-c2ccccc2)[n+]1C | 20 µM (active) | 
CC1(C)C(C=C(Cl)Cl)C1C(=O)OC(C#N)c1cccc(Oc2ccccc2)c1 (configuration not stated) |  | inactive
O=C(Nc1ccccc1-c1ccc(Cl)cc1)c1cccnc1Cl | 72.1 µM (active) | 
CC(C)(C)C(=O)C(Oc1ccc(Cl)cc1)n1cncn1 (configuration not stated) | 71.8 µM (active) | 
CC1(C)CON(Cc2ccccc2Cl)C1=O | 68.8 µM (active) | 
CCN(CC)C(=O)C(C)Oc1cccc2ccccc12 (configuration not stated) | 6.66 µM (active) | 
COc1ccc(-c2ccccc2)cc1NNC(=O)OC(C)C | 36.1 µM (active) | 
N#Cc1c[nH]cc1-c1cccc2c1OC(F)(F)O2 | 32.8 µM (active) | 
CCOP(=S)(OCC)Oc1nc(Cl)n(C(C)C)n1 | 54.9 µM (active) | 
CCNC(=O)NC(=O)C(C#N)=NOC | 77 µM (active) | 

Read-out: not listed separately
Test: CEETOX_H295R_MTT_cell_viability: Viability Assessment in the CeeTox HT-H295R MTT Assay (AID 2283718; active means hit-call score of the fitted dose curve at least 0.9, where 1 is the maximum; inactive means score below 0.9)
Method in brief: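 Human H295R adrenal cells, prestimulated 48 h with 10 uM forskolin, were exposed 48 h to chemicals in 0.1% DMSO. Viability was measured in the same wells by MTT (0.5 mg/ml, 4 h, 37 C), absorbance 570/650 nm, as percent of controls.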

Structure (SMILES) | outcome
CC(C)Nc1nc(Cl)nc(NC(C)C)n1 | inactive
CCN(CC)c1nc(C)cc(OP(=S)(OC)OC)n1 | inactive
COc1cc(Cl)c(OC)cc1Cl | inactive
CCSC(=O)N1CCCCCC1 | inactive
CC1(C)C(C=C(Cl)Cl)C1C(=O)OC(C#N)c1cccc(Oc2ccccc2)c1 (configuration not stated) | inactive
CN/C(=N\[N+](=O)[O-])NCc1cnc(Cl)s1 | inactive
O=C(Nc1ccccc1-c1ccc(Cl)cc1)c1cccnc1Cl | inactive
CCC(C)n1c(=O)[nH]c(C)c(Br)c1=O (configuration not stated) | inactive
CCOC(=O)C(C)OC(=O)c1cc(Oc2ccc(C(F)(F)F)cc2Cl)ccc1[N+](=O)[O-] (configuration not stated) | inactive
CC(C)(C)C(=O)C(Oc1ccc(Cl)cc1)n1cncn1 (configuration not stated) | inactive
Nc1cnn(-c2ccccc2)c(=O)c1Cl | inactive
CC(C)NC(=O)N1CC(=O)N(c2cc(Cl)cc(Cl)c2)C1=O | inactive
COP(=S)(OC)Oc1ccc([N+](=O)[O-])c(C)c1 | inactive
CC1(C)CON(Cc2ccccc2Cl)C1=O | inactive
CCN(CC)C(=O)C(C)Oc1cccc2ccccc12 (configuration not stated) | inactive
CCOP(=S)(OCC)Oc1nc(Cl)n(C(C)C)n1 | inactive
CCCC(=NOCC)C1=C(O)CC(CC(C)SCC)CC1=O (configuration not stated) | inactive

System: not listed separately
Test: Tanguay_ZF_120hpf_ActivityScore_legacy: (Legacy) Oregon State University Tanguay Lab 120 Hour Post-fertilization zebrafish Assay Score for Activity (AID 2283742);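 on AC50: dechorionated Tropical 5D wild-type zebrafish embryos held singly per well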
Method in brief: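 Dechorionated 5D embryos, one per well, static exposure 6–120 hpf, 28C, sealed and dark; final DMSO 0.64% (vol/vol). Brightfield binary scoring of mortality plus 18 endpoints; gain-of-signal fit versus DMSO baseline.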

Structure (SMILES) | outcome | AC50
CC(C)Nc1nc(Cl)nc(NC(C)C)n1 | inactive | 
O=P(O)(O)CCCl | inactive | 
Nc1c(Cl)c(Cl)nc(C(=O)O)c1Cl | inactive | 
CCSC(=O)N1CCCCCC1 | inactive | 
CC1(C)C(C=C(Cl)Cl)C1C(=O)OC(C#N)c1cccc(Oc2ccccc2)c1 (configuration not stated) |  | 1.14 µM (active)
CN/C(=N\[N+](=O)[O-])NCc1cnc(Cl)s1 | inactive | 
CNC(=O)N(C)c1nnc(C(C)(C)C)s1 | inactive | 
Nc1cnn(-c2ccccc2)c(=O)c1Cl | inactive | 
COC(=O)NS(=O)(=O)c1ccc(N)cc1 | inactive | 
CC(C)N1C(=O)c2ccccc2NS1(=O)=O | inactive | 
CCCCOCN(C(=O)CCl)c1c(CC)cccc1CC | inactive | 
CC1(C)CON(Cc2ccccc2Cl)C1=O | inactive | 
CCN(CC)C(=O)C(C)Oc1cccc2ccccc12 (configuration not stated) | inactive | 
